The panel holds about 83,000 compounds, 20% with a hit somewhere; the sample as a whole holds those more often.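 Single-concentration screen, 48 h exposure, 96-well plates. Endpoint: percent growth. Below 10 = active.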 A number with no mark means an inactive call. Calls of active or inactive are those of the source.
Experiments:
Assay in all cases: NCI-60 one-dose screen, 48 h (100 = growth as untreated, 0 = no growth, -100 = all killed)
Details in all cases: 10 µM unless noted
T-47D breast = system: T-47D breast
BT-549 breast = system: BT-549 breast
MDA-MB-435 melanoma = system: MDA-MB-435 melanoma
SW-620 colon = system: SW-620 colon
MCF7 breast = system: MCF7 breast
HCT-116 colon = system: HCT-116 colon
HCC-2998 colon = system: HCC-2998 colon
KM12 colon = system: KM12 colon

Q: With Cc1nc2c3c(ncn2n1)Oc1c(c(=O)[nH]c2ccccc12)C3c1ccc(Cl)cc1 (stereo not drawn) as the molecule, how does the growth (T-47D breast) read?
A: 86%

Q: And the growth (BT-549 breast)?
A: -52.7% (active)

Q: And the growth (MDA-MB-435 melanoma)?
A: 102%

Q: What about the growth (SW-620 colon) of the same molecule?
A: 95.4%

Q: What about the growth (MCF7 breast) of the same molecule?
A: 91.6%

Q: And the growth (HCT-116 colon)?
A: 88.8%

Q: What about the growth (HCC-2998 colon) of the same molecule?
A: 102%

Q: What about the growth (KM12 colon) of the same molecule?
A: 99.2%

Q: Which results are given for COc1ccc2c(c1)cn1c3ccc(OC)cc3[nH]c(=O)c21?
A: growth (T-47D breast): -32.2% (active); growth (BT-549 breast): -0.958% (active); growth (MDA-MB-435 melanoma): -80% (active); growth (SW-620 colon): -38.9% (active); growth (MCF7 breast): -47.5% (active); growth (HCT-116 colon): -75.8% (active); growth (HCC-2998 colon): -68.5% (active); growth (KM12 colon): -61.7% (active)

Q: For CCN(CC)CCOc1ccc(Cl)c(C)c1, which growth (T-47D breast) is on record?
A: 104%

Q: What about the growth (BT-549 breast) of the same molecule?
A: 112%

Q: And the growth (MDA-MB-435 melanoma)?
A: 106%

Q: What about the growth (SW-620 colon) of the same molecule?
A: 106%

Q: What about the growth (MCF7 breast) of the same molecule?
A: 96.2%

Q: What about the growth (HCT-116 colon) of the same molecule?
A: 98.5%

Q: And the growth (HCC-2998 colon)?
A: 90.6%

Q: What about the growth (KM12 colon) of the same molecule?
A: 105%

Q: What does the source list for COP(=O)(OC)/C(=N\NS(=O)(=O)c1ccc(C)cc1)c1ccccc1?
A: growth (T-47D breast): 94.7%; growth (BT-549 breast): 125%; growth (MDA-MB-435 melanoma): 106%; growth (SW-620 colon): 105%; growth (MCF7 breast): 88.6%; growth (HCT-116 colon): 103%; growth (HCC-2998 colon): 102%; growth (KM12 colon): 103%

Q: Which results are given for COc1c2occc2c(OC)c2c(=O)c(-c3cc(-c4ccc(F)cc4)c(C#N)c(N)n3)c(C)oc12?
A: growth (T-47D breast): 30.7%; growth (BT-549 breast): 63.7%; growth (MDA-MB-435 melanoma): 63.1%; growth (SW-620 colon): 42.3%; growth (MCF7 breast): 13.4%; growth (HCT-116 colon): 9.9% (active); growth (HCC-2998 colon): 69.3%; growth (KM12 colon): 46.2%

Q: How did the growth (T-47D breast) turn out when CC(=O)Nc1ccc(/C=C/C(=O)c2ccccc2)cc1 was run?
A: 73.9%

Q: And the growth (BT-549 breast)?
A: 86.2%

Q: What about the growth (MDA-MB-435 melanoma) of the same molecule?
A: 114%

Q: What about the growth (SW-620 colon) of the same molecule?
A: 53.2%

Q: And the growth (MCF7 breast)?
A: 56.4%

Q: And the growth (HCT-116 colon)?
A: 77%

Q: What about the growth (HCC-2998 colon) of the same molecule?
A: 113%

Q: What about the growth (KM12 colon) of the same molecule?
A: 46.6%

Q: How did the growth (T-47D breast) turn out when COc1cc(C(=O)/C=C/c2ccc3nc(-c4cc(F)cc(F)c4)sc3c2)cc(OC)c1OC was run?
A: 102%

Q: And the growth (BT-549 breast)?
A: 95.3%

Q: What about the growth (MDA-MB-435 melanoma) of the same molecule?
A: 106%

Q: And the growth (SW-620 colon)?
A: 104%

Q: What about the growth (MCF7 breast) of the same molecule?
A: 97.5%

Q: And the growth (HCT-116 colon)?
A: 87%

Q: What about the growth (HCC-2998 colon) of the same molecule?
A: 93.1%

Q: What about the growth (KM12 colon) of the same molecule?
A: 108%

Q: What does the source list for CC(C)(C)c1[nH]nc2c1C(c1cc3ccccc3[nH]c1=O)Nc1cc(C(=O)Nc3ccc(Cl)cc3)ccc1N2 (stereo not drawn)?
A: growth (T-47D breast): 40%; growth (BT-549 breast): 63.9%; growth (MDA-MB-435 melanoma): 35.4%; growth (SW-620 colon): 66.3%; growth (MCF7 breast): 27.8%; growth (HCT-116 colon): 45.6%; growth (HCC-2998 colon): 86.3%; growth (KM12 colon): 50.2%

Q: COc1ccc(/C=C(\C#N)c2cc(OC)c3c(c2)OCO3)cc1 was tested. Which growth (T-47D breast) did it give?
A: 62.3%

Q: And the growth (BT-549 breast)?
A: 30.9%

Q: What about the growth (MDA-MB-435 melanoma) of the same molecule?
A: -17.6% (active)

Q: What about the growth (SW-620 colon) of the same molecule?
A: 24.4%

Q: What about the growth (MCF7 breast) of the same molecule?
A: 17.4%

Q: What about the growth (HCT-116 colon) of the same molecule?
A: 6.05% (active)

Q: And the growth (HCC-2998 colon)?
A: 15.7%

Q: And the growth (KM12 colon)?
A: 5.15% (active)

Q: What does the source list for Cc1cc(N/N=C/c2nc(-c3ccc(Br)cc3)oc2C)c2cc(Br)ccc2n1?
A: growth (T-47D breast): 89.8%; growth (BT-549 breast): 93.1%; growth (MDA-MB-435 melanoma): -11.2% (active); growth (SW-620 colon): -46.5% (active); growth (MCF7 breast): -78.7% (active); growth (HCT-116 colon): 16.1%; growth (HCC-2998 colon): 94.7%; growth (KM12 colon): 60.2%

Q: With C=C(C)[C@@H]1CC[C@]2(C(=O)O)CC[C@]3(C)[C@H](CC[C@@H]4[C@@]5(C)C[C@@H](CC#Cc6ccc(C(F)(F)F)cc6)[C@H](O)C(C)(C)[C@@H]5CC[C@]43C)[C@@H]12 as the molecule, how does the growth (T-47D breast) read?
A: 19%

Q: What about the growth (BT-549 breast) of the same molecule?
A: 36.7%

Q: What about the growth (MDA-MB-435 melanoma) of the same molecule?
A: -31.8% (active)

Q: What about the growth (SW-620 colon) of the same molecule?
A: 15%

Q: And the growth (MCF7 breast)?
A: 8.54% (active)

Q: And the growth (HCT-116 colon)?
A: 11.4%

Q: And the growth (HCC-2998 colon)?
A: 18.2%

Q: And the growth (KM12 colon)?
A: 15.3%

Q: How did the growth (T-47D breast) turn out when CCCN=C1NC(=O)/C(=C/c2nc(-c3ccc(OC)cc3)n3ccccc23)S1 was run?
A: 87.3%

Q: And the growth (BT-549 breast)?
A: 90.5%

Q: And the growth (MDA-MB-435 melanoma)?
A: 109%

Q: What about the growth (SW-620 colon) of the same molecule?
A: 72.9%

Q: And the growth (MCF7 breast)?
A: 77.5%

Q: And the growth (HCT-116 colon)?
A: 26.3%

Q: And the growth (HCC-2998 colon)?
A: 97%

Q: And the growth (KM12 colon)?
A: 48.8%

Q: Which results are given for C[n+]1c(/C=C/c2c(O)ccc3ccccc23)ccc2ccccc21?
A: growth (T-47D breast): 26.6%; growth (BT-549 breast): 27.9%; growth (MDA-MB-435 melanoma): 25.6%; growth (SW-620 colon): 17%; growth (MCF7 breast): 15.9%; growth (HCT-116 colon): -13.9% (active); growth (HCC-2998 colon): 59.8%; growth (KM12 colon): 38.7%

Q: Which results are given for O=C1c2ccccc2-c2ccccc2C1(Cl)Cl?
A: growth (T-47D breast): -42.7% (active); growth (BT-549 breast): -84% (active); growth (MDA-MB-435 melanoma): -90.1% (active); growth (SW-620 colon): -65.8% (active); growth (MCF7 breast): -88.7% (active); growth (HCT-116 colon): -70.6% (active); growth (HCC-2998 colon): 89.6%; growth (KM12 colon): -90.6% (active)

Q: For CCOc1cc2c(Cl)ncnc2c(OCC)c1OCC, which growth (T-47D breast) is on record?
A: 76.3%

Q: And the growth (BT-549 breast)?
A: 75.1%

Q: And the growth (MDA-MB-435 melanoma)?
A: 78.5%

Q: And the growth (SW-620 colon)?
A: 59.2%

Q: And the growth (MCF7 breast)?
A: 52.4%

Q: And the growth (HCT-116 colon)?
A: 49.6%

Q: And the growth (HCC-2998 colon)?
A: -45.3% (active)

Q: What about the growth (KM12 colon) of the same molecule?
A: 71.6%

Q: Which results are given for COc1ccc(-c2nc(SCCC(C)C)nc(Nc3ccc(F)c(Cl)c3)c2C#N)cc1?
A: growth (T-47D breast): 72.4%; growth (BT-549 breast): 97.1%; growth (MDA-MB-435 melanoma): 79.1%; growth (SW-620 colon): 54.8%; growth (MCF7 breast): 69.1%; growth (HCT-116 colon): 68.3%; growth (HCC-2998 colon): 102%; growth (KM12 colon): 102%

Source: PubChem BioAssay (NCI)
